Measured values published in ChEMBL document CHEMBL1157539, “Thousands of chemical starting points for antimalarial lead identification” (Nature, 2010).

How the values were obtained:
Format in all cases: functional
Plasmodium falciparum [1] = test: GSK_TCMDC: Inhibition of Plasmodium falciparum 3D7 in whole red blood cells, using parasite LDH activity as an index of growth. Test compounds present at 2uM
Plasmodium falciparum [2] = test: GSK_TCMDC: Inhibition of Plasmodium falciparum Dd2 in whole red blood cells, using parasite LDH activity as an index of growth. Test compounds present at 2uM
HepG2 = test: GSK_TCMDC: Percent inhibition of human HepG2 cell line. Test compounds present at 10uM.

SMILES	Inhibition (Plasmodium falciparum [1]) [%]	Inhibition (Plasmodium falciparum [2]) [%]	Inhibition (HepG2) [%]
CC1CC(C)CN(CCCNc2ccc(C(=O)Nc3ccc(C(F)(F)F)cc3)cc2[N+](=O)[O-])C1 (centres undefined)	100	99	31
Clc1ccc2c(NCc3ccccn3)ccnc2c1	99	99	0
CCN(CC)CCN(Cc1ccc(-c2ccc(C(F)(F)F)cc2)cc1)C(=O)Cn1c(CCc2cc(F)ccc2F)nc(=O)c2ccccc21.O=C(O)C(O)C(O)C(=O)O	98	52	42
CCc1cn2c3c(cc(C(=O)N[C@@H](Cc4cccc(F)c4)[C@H](O)CNC4CCOCC4)cc13)N(C)S(=O)(=O)CC2.O=CO	97	97	0
CN1CCN(CCCN(Cc2ccc(-c3cccc(CNC4CCCC4)c3)cc2)C(=O)Nc2ccccc2)CC1.O=C(O)C(F)(F)F	92	76	28
O=C(Nc1ccc(Cn2ncc(N3CCCNCC3)c(Cl)c2=O)cc1)Nc1cccc(C(F)(F)F)c1.O=C(O)C(F)(F)F	100	30	20
N#Cc1c(N2CCN(c3ccc(F)cc3)CC2)nc(N)c2c(N)nc3c(c12)CC(=O)N3C1CC1	95	82	2
CCc1nc2c(cnn2CC)c(NC2CCOCC2)c1CNC(=O)N1CCOCC1	98	48	0
